± gives the standard deviation of the averaged measurements.

Here are results for 37 compounds from the supplement of paper PMC10720658.

The test system of this assay is AEK1 (Tb927.3.2440). Nature of the assay: percent reduction in TR-FRET probe signal relative to DMSO control; higher = stronger displacement of ATP-site probe (binding). The note with it: 1 µM; incubation time 1 h.
For the compound `COc1cc(-c2cc(-c3ccc(N4CCNCC4)cc3)cnc2C)cc(OC)c1OC`, the “percent reduction in TR-FRET probe signal” value (shortened to “percent reduction”) was -4.94 ± 0.48%.
As for `CCn1c(N)c(C(=O)NC)c(=O)c2ccc(C#C[C@@](C)(O)COC)nc21`, the “percent reduction” value came out at 10.3 ± 4.8%.
Turning to `CCC(=O)Nc1cccc(Oc2nc(Nc3ccc(N4CCN(C)CC4)cc3OC)ncc2Cl)c1`, the “percent reduction” value is -15.7 ± 6.4%.
With `O=C(NCc1cccc(O)c1)Nc1nc(-c2ccncc2)cs1` the figure was -10 ± 8.6%; with `COc1ccc(-c2cc3c(C)nc(N)nc3n([C@H]3CC[C@H](OCCO)CC3)c2=O)cn1`, -8.41 ± 7.5%; with `COc1cc(Nc2nc3ccccc3nc2NS(=O)(=O)c2ccc(NC(=O)c3ccc(C)c(OC)c3)cc2)cc(OC)c1`, 18.9 ± 14%.
As for `CN(C)CCOc1ccc(-c2nc(-c3ccncc3)c(-c3ccc4c(c3)CC/C4=N\O)[nH]2)cc1`, the “percent reduction” value was 3.05 ± 12%.
`Cl.NC(=O)c1cnc(N[C@@H]2CCCC[C@@H]2N)nc1Nc1cccc(-n2nccn2)c1`: the “percent reduction” value was -0.93 ± 1.4%.
Take `CO[C@@H](C(=O)N1Cc2[nH]nc(NC(=O)c3ccc(N4CCN(C)CC4)cc3)c2C1)c1ccccc1`: the “percent reduction” value came out at 24.2 ± 6.1%.
With `Cl.Cl.O=S(=O)(NCCNC/C=C/c1ccc(Br)cc1)c1cccc2cnccc12` the figure was 9.74 ± 13%; with `CCn1c(-c2nonc2N)nc2c(C#CC(C)(C)O)ncc(OC[C@H]3CCCNC3)c21`, 8.8 ± 4.9%.
As for `CNc1nc(-c2ccc3c(N)n[nH]c3c2)cc(N2C[C@@H](C(=O)NC3CCCCC3)CC[C@H]2C)n1`, the “percent reduction” value was found to be 14.7 ± 20%.
As for `CCN(CC)CCNC(=O)c1c(C)[nH]c(/C=C2\C(=O)Nc3ccc(F)cc32)c1C.O=C(O)C[C@H](O)C(=O)O` [Sunitinib Malate], the “percent reduction” value was 14.7 ± 14%.
For `C#Cc1cccc(Nc2ncnc3cc4c(cc23)OCCOCCOCCO4)c1` [Icotinib], the “percent reduction” value was -5.67 ± 19%.
For `COc1cc2nccc(Oc3ccc(NC(=O)Nc4ccc(F)cc4F)c(F)c3)c2cc1OC`, the “percent reduction” value is 10.2 ± 11%.
`COc1ccc2c(Oc3ccc(NC(=O)c4c(C)n(CC(C)(C)O)n(-c5ccccc5)c4=O)nc3)ccnc2c1`: the “percent reduction” value is 0.253 ± 6.4%.
On to `CCn1c2ccccc2c2cc(Nc3ccnc(NCCCN4CCOCC4)n3)ccc21`, for which the “percent reduction” value is -8.54 ± 5.5%.
As to `C=CC(=O)Nc1ccc(CN2C(=O)N(c3cc(OC)cc(OC)c3)Cc3cnc(Nc4ccc(N5CCN(C)CC5)cc4)nc32)cc1`, the “percent reduction” value amounted to 4.12 ± 14%.
With `N#Cc1c(NC(=O)c2cccc3ccccc23)sc2c1CCCC2` [JNK Inhibitor IX] the figure was -3.71 ± 5.5%; with `CCCCCCCCCCCCCCCCCCOP(=O)([O-])OC1CC[N+](C)(C)CC1` [Perifosine (KRX-0401)], -18.1 ± 6.6%; with `c1cncc(CN2CCC(n3ncc4c(N5CCOCC5)nc(-c5ccc6[nH]ccc6c5)nc43)CC2)c1`, 6.62 ± 13%.
Turning to `Cc1cc2c(F)c(Oc3ncnn4cc(OC[C@@H](C)O)c(C)c34)ccc2[nH]1`, the “percent reduction” value stood at 20.2 ± 15%.
For `CO[C@H]1C[C@@H]2CC[C@@H](C)[C@@](O)(O2)C(=O)C(=O)N2CCCC[C@H]2C(=O)O[C@H]([C@H](C)C[C@@H]2CC[C@@H](OC(=O)C(C)(CO)CO)[C@H](OC)C2)CC(=O)[C@H](C)/C=C(\C)[C@@H](O)[C@@H](OC)C(=O)[C@H](C)C[C@H](C)/C=C/C=C/C=C/1C`, the “percent reduction” value came to 2.13 ± 12%.
On to `Cl.Cl.Clc1ccc(Nc2nnc(Cc3ccncc3)c3ccccc23)cc1` [Vatalanib (PTK787) 2HCl], for which the “percent reduction” value worked out at 4.61 ± 8.7%.
For `COc1cc(Nc2ncc3c(n2)-c2ccc(Cl)cc2C(c2c(F)cccc2OC)=NC3)ccc1C(=O)O` [Alisertib (MLN8237)], the “percent reduction” value turned out to be 2.08 ± 9.1%.
As for `CC(C)(CCCCCC(O)CCCCCC(C)(C)C(=O)O)C(=O)O`, the “percent reduction” value was 0.88 ± 3.4%.
Consider `O=C(O)[C@]1(Cc2cccc(Nc3nccs3)n2)CC[C@@H](Oc2cccc(Cl)c2F)CC1`, for which the “percent reduction” value was 19.3 ± 12%.
In the case of `N#Cc1ccc2[nH]c(O)c(-c3ccc(CN4CCOCC4)cn3)c2c1`, the “percent reduction” value was -12.4 ± 8.1%.
Turning to `O=C1NC(=O)C(c2cnc3ccccn23)=C1c1cn2c3c(cc(F)cc13)CN(C(=O)N1CCCCC1)CC2`, the “percent reduction” value was -14.7 ± 8.7%.
In the case of `CC(C)n1nc(-c2cc3cc(O)ccc3[nH]2)c2c(N)ncnc21`, the “percent reduction” value was 5.23 ± 4.5%.
`NC[C@@](O)(c1ccc(Cl)cc1)c1ccc(-c2cn[nH]c2)cc1`: the “percent reduction” value is 11 ± 16%.
With `CS(=O)(=O)c1ccc(-c2cnc(N)c(C(=O)Nc3ccccc3)n2)cc1`, the “percent reduction” value turned out to be 5.23 ± 4.7%.
In the case of `N#Cc1c(Oc2ccc(F)c(NC(=O)Cc3cccc(C(F)(F)F)c3)c2)ccc2nc(NC(=O)C3CC3)sc12`, the “percent reduction” value worked out at 1.05 ± 9.1%.
On to `C[C@@H](Oc1cc(-c2cnn(C3CCNCC3)c2)cnc1N)c1c(Cl)ccc(F)c1Cl`, for which the “percent reduction” value came to 35.4 ± 13%.
Turning to `COc1ccc2cc(-c3[nH]c(-c4ccc(S(C)=O)cc4)nc3-c3ccncc3)ccc2c1` (configuration not stated) [Tie2 kinase inhibitor], the “percent reduction” value was 2.05 ± 9.9%.
As for `CN(C)CCCn1cc(C2=C(c3c[nH]c4ccccc34)C(=O)NC2=O)c2ccccc21`, the “percent reduction” value worked out at 8.74 ± 7.2%.
In the case of `O=C(NC(NC(=S)Nc1ccc(F)c([N+](=O)[O-])c1)C(Cl)(Cl)Cl)C(c1ccccc1)c1ccccc1` (configuration not stated), the “percent reduction” value is 3.75 ± 8.9%.
